High-throughput results (PubChem)
tim10-1 inh: growth inhibitors of tim10-1 mutant yeast | S. cerevisiae tim10-1 ts strain growth, BacTiter-Glo, 24 h | inhibition, % at 20 µM | actives 2.2% (n = 330,000) | AID 463190;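 active = inhibition of at least 40%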;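 note: mutant grown at 25 °C; 0% = DMSO wells with yeast and 100% = wells holding no yeast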
TIM10 inh: inhibits growth of TIM10 yeast strain; inhibition, % at 10 µM; S. cerevisiae TIM10 strain growth, BacTiter-Glo luminescence, 24 h; actives 1.4% (n = 330,000);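 active = inhibition of 40% or more at the single tested concentration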;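 note: wild-type TIM10 isogenic control strain grown at permissive 25 °C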
NALP3 yeast inh: blocks the NALP3 inflammasome reconstituted in yeast; inhibition, % at 10 µM; actives 0.39% (n = 330,000); Yeast reconstituted NLRP3/ASC/caspase-1, beta-gal luminescence, 24 h;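 active = inhibition of 50% or more; inactive = inhibition below 50%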;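 note: plate controls were induced DMSO wells for no effect and uninduced yeast grown without galactose for full effect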
NALP1 yeast inh: blocks the NALP1 inflammasome reconstituted in yeast. inhibition, % at 10 µM. S. cerevisiae NALP1/ASC/caspase-1 growth, X-gal OD620, 72 h. actives 0.61% (n = 280,000); in the data active = inhibition mostly above about 24%, no sharp cut-off; inactive = mostly below about 32%
PfHsp90 set2: inhibits growth of yeast expressing Plasmodium falciparum Hsp90; S. cerevisiae expressing PfHsp90, BacTiter-Glo ATP, 48 h; yeast lacking PDR1 and PDR3 efflux regulators; inhibition, % at 9.4 µM; actives 0.32% (n = 310,000);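 active = every replicate shows inhibition above about 80%, whatever the replicate mean, limit read from the data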;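 note: 0% = DMSO neutral controls and 100% = 20 µM radicicol positive controls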
tim23-1 inh: tim23-1 yeast growth inhibition. S. cerevisiae tim23-1 growth, BacTiter-Glo luminescence, 24 h. inhibition, % at 20 µM. actives 1.3% (n = 330,000);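 active = growth inhibition of the mutant yeast at or above 50%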;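 note: temperature-sensitive mutant grown at 25 °C; plate controls were DMSO-treated mutant yeast for no effect and medium wells lacking yeast for full effect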
tim10-1 confirm: confirmation of tim10-1 mutant yeast growth inhibitors; actives 56% (n = 7,400); S. cerevisiae tim10-1 ts strain growth, BacTiter-Glo, 24 h; inhibition, % at 20 µM; shares compounds with tim10-1 inh; AID 463213;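 active = inhibition of yeast growth at or above a set limit in either of two repeat tests at 20 µM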;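 note: tim10-1 mutant grown at permissive 25 °C to find synthetic lethal compounds; 0% = DMSO yeast wells and 100% = medium wells without yeast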
TIM10 conf: TIM10 yeast growth inhibition, confirmed; shares compounds with TIM10 inh; S. cerevisiae tim10 strain growth, BacTiter-Glo luminescence, 24 h; inhibition, % at 10 µM; actives 63% (n = 4,600);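 active = inhibition of yeast growth at or above a set limit in either of two replicates at 10 µM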;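 note: this counterscreen used the strain with wild-type TIM10; 0% = yeast with DMSO and 100% = medium wells lacking yeast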
Starred values were filed as active, the others as inactive; i = inactive; nt = no result shown. A selection: hits, their analogues and other compounds. The true share with any hit is near 4.1%.

SMILES	tim10-1 inh	TIM10 inh	NALP3 yeast inh	NALP1 yeast inh	PfHsp90 set2	tim23-1 inh	tim10-1 confirm	TIM10 conf
COc1ccccc1N1CCN(C(=O)c2c(C)cc(=O)oc2C)CC1	-6	-10	8	12	29	-2	nt	nt
COc1cccc(CNC(=O)Cn2c(=O)n(CCC(=O)N3CCCCC3)c(=O)c3sccc32)c1	7	-5	8	19	-3	-6	nt	nt
CCN(C(=O)COC(=O)/C(=C/c1ccccc1)n1nnnc1C)C1CCCCC1	42*	41*	20	nt	4	46	38*	45*
O=C(Nc1cccc(Cl)c1N1CCCC1)c1ccc([N+](=O)[O-])o1	47*	40*	12	6	3	22	41*	27
CC(OC(=O)Cn1cnc2c1c(=O)n(C)c(=O)n2C)C(=O)c1ccccc1 (centres undefined)	-1	-5	5	nt	nt	-5	nt	nt
C=C1CCC[C@]2(C)C[C@H]3OC(=O)C(CN(Cc4ccc(OC)c(OC)c4)CC(C)O)[C@H]3CC12 (some centres undefined)	43*	44*	-34	-25	-39	42	40*	46*
CCc1nnc(NS(=O)(=O)c2ccc(NC(=O)c3cc(Cl)ccc3[N+](=O)[O-])cc2)s1	-6	-6	12	-1	7	-3	nt	nt
O=C(Cn1nc(C(=O)O)c2ccccc2c1=O)Nc1cc(S(=O)(=O)N2CCCCC2)ccc1Cl	-6	-3	21	nt	-3	-4	nt	nt
Cc1[nH]c(=O)nc(NN=Cc2ccc(Cl)cc2)c1C(=O)Nc1ccc(Cl)cc1	nt	nt	nt	nt	-8	nt	nt	nt
O=c1c2cccc3c2c(nn1CN1CCOCC1)-c1ccccc1-3	53*	41*	-2	28	-69	25	25	52*
CCCc1cc(NCc2ccccn2)n2nc(C)c(-c3ccccc3)c2n1	43*	47*	26	4	107*	45	58*	76*
CCOC(=O)C1CCN(C(=O)c2ccc(OCC(=O)Nc3cccc(C(F)(F)F)c3)c(OC)c2)CC1	55*	59*	16	nt	1	46	66*	63*
Cc1cc(Br)ccc1NC(=O)CN1C(=O)C2C3CC(c4ccccc4)C(C3)C2C1=O (centres undefined)	41*	56*	9	6	-4	32	34*	32*
COc1ccc(OCC(=O)Nc2ccc(N3CCOCC3)c(Cl)c2)cc1	17	11	13	3	-9	26	nt	nt
O=C(CN1CCN(C(c2ccccc2)c2ccccc2)CC1)N1CCOCC1	-4	2	22	5	-18	9	nt	nt
Cc1cc(OCCSc2nnc(-c3cccs3)n2C)ccc1Cl	26	38	0	9	-4	44	nt	nt
CC(C)(C)n1[nH]c2c3c(ccc2c1=O)C(=O)c1ccccc1C3=O	45*	65*	21	1	nt	28	40*	57*
CC(=O)c1cccc(NC(=O)CCc2nc3sc4c(c3c(=O)[nH]2)CCCC4)c1	15	3	6	nt	nt	10	nt	nt
CCN1CCCC(OC(=O)c2cc(-c3ccccc3Cl)nc3ccccc23)C1 (centres undefined)	48*	49*	13	-18	-4	12	33*	37*
N#Cc1ccc(CN2CCN(C(=O)CNC(=O)Cc3ccccc3)CC2)cc1	16	3	6	nt	nt	4	nt	nt
CCCn1c(=O)c(C(=O)Nc2cccc(C)n2)c(O)c2ccccc21	-27	-7	24	11	10	15	nt	nt
Cc1ccc2c(c1)N(CC(=O)NC1CCCC(C)C1C)C(=O)c1cccnc1O2 (centres undefined)	3	14	17	16	19	20	nt	nt
Cc1ccccc1OCC(=O)NC(=S)Nc1ccccc1N1CCN(S(C)(=O)=O)CC1	4	16	7	12	-6	8	nt	nt
CN(C)CCCN(C(=O)c1ccc2ccccc2c1)c1nc2cc3c(cc2s1)OCO3	50*	46*	46	14	4	21	43*	35*
c1cc(C2CCCCC2)ccc1Oc1nc(N2CCOCC2)nc(N2CCOCC2)n1	44*	52*	-15	11	-72	10	5	33*
SMILES	tim10-1 inh	TIM10 inh	NALP3 yeast inh	NALP1 yeast inh	PfHsp90 set2	tim23-1 inh	tim10-1 confirm	TIM10 conf
CC12CC3CC(C)(C1)CC(C(=O)NC1=NCCS1)(C3)C2	46*	49*	9	-22	3	41	28	35*
Cc1ccc(NC(=S)NCc2ccc3[nH]c4c(c3c2)CCCC4)cc1	47*	46*	27	15	-38	48	29*	30
CCOc1ncccc1C(=O)OCC(=O)NC(=O)c1ccccc1	6	1	11	nt	1	4	nt	nt
Cc1cccc(OCC(=O)Nc2ccc(S(=O)(=O)N3CCCC3)cc2)c1	44*	45*	2	11	-23	25	37*	47*
COc1ccc(C(=O)OCC(=O)NCC2CCCCC2)cc1F	34	-4	-5	nt	nt	17	nt	nt
Cn1c(SCCOc2ccccc2Cl)nnc1-c1cccs1	51*	51*	39	-3	-17	39	40*	51*
Cc1cc(C(=O)CCl)c(C)n1-c1cccc(S(=O)(=O)N2CCOCC2)c1	48*	46*	-44	-50	nt	38	30*	46*
Cn1c2ccccc2c2c(C(=O)N3CCN(c4ccccn4)CC3)cn(C3CCCC3)c(=O)c21	40*	47*	8	1	-11	27	18	41*
CCCN(CC(=O)Nc1ccccc1OC)CC(=O)c1c(N)n(Cc2ccccc2)c(=O)n(C)c1=O	nt	nt	nt	nt	0	nt	nt	nt
C=C1CCC[C@]2(C)C[C@H]3OC(=O)C(CN[C@@H](C)c4ccccc4)[C@H]3CC12 (some centres undefined)	nt	nt	nt	17	-10	nt	nt	nt
CSc1nc2nc(C(F)(F)F)cc(-c3ccccc3)n2n1	15	21	13	-10	6	-18	nt	nt
COc1ccc(/C(C)=N/NC(=S)NCCc2ccccc2)cc1	41*	47*	21	15	-26	44	35*	13
CCC(=O)N(Cc1cc2ccccc2[nH]c1=O)c1ccccc1OC	22	4	3	7	-58	18	nt	nt
O=C(Oc1cccnc1)c1ccccc1[N+](=O)[O-]	52*	50*	-14	23	-1	32	33*	33*
CCCNC(=S)NC1CC2CCCC(C1)N2Cc1ccc(F)cc1 (centres undefined)	-15	-13	13	-7	5	-6	nt	nt
Cc1cc(-c2nn3c(-c4ccccc4)nnc3s2)c2ccccc2n1	31	27	10	37	-7	17	nt	nt
